Experimental data reported in paper PMC5540273 (PLoS ONE, 2017).

Tests used:
Conditions in all cases: concentration: 1 μM, replicates: in singlicate; n = 1
PCTK2 = test system: T1, PCTK2
T1 construct: gene CDK17

PCTK3 = test system: T2, PCTK3
T2 construct: gene CDK18

PDGFRA = test system: PDGFRA
PDGFRB = test system: PDGFRB
PDPK1 = test system: PDPK1
PFTAIRE2 = test system: PFTAIRE2
PFTK1 = test system: T3, PFTK1
T3 construct: gene CDK14

PHKG1 = test system: PHKG1
PHKG2 = test system: PHKG2
PIK3C2B = test system: PIK3C2B
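Also: KINOMEscan kinase panel screen.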

## O=C(Nc1cccc(-c2nn3ccccc3c2-c2ccnc(Nc3cccc(F)c3)n2)c1)c1c(F)ccc(F)c1Cl [GSK357952]
PCTK2
  %Inh: 0%
PCTK3
  %Inh: 9%
PDGFRA
  %Inh: 18%
PDGFRB
  %Inh: 99.7%
PDPK1
  %Inh: 36%
PFTAIRE2
  %Inh: 20%
PFTK1
  %Inh: 2%
PHKG1
  %Inh: 0%
PHKG2
  %Inh: 0%
PIK3C2B
  %Inh: 0%

## Cc1ccc(C(=O)Nc2ccc(Nc3ccnc4cc(-c5nccs5)ccc34)cc2O)cc1.Cl [GW494702]
PCTK2
  %Inh: 0%
PCTK3
  %Inh: 0%
PDGFRA
  %Inh: 28%
PDGFRB
  %Inh: 74%
PDPK1
  %Inh: 10%
PFTAIRE2
  %Inh: 7%
PFTK1
  %Inh: 0%
PHKG1
  %Inh: 4%
PHKG2
  %Inh: 0%
PIK3C2B
  %Inh: 0%

## O=c1[nH]cc(-c2ccc(N3CCOCC3)cc2)c2sc(-c3cn[nH]c3)cc12 [GSK2276055]
PCTK2
  %Inh: 28%
PCTK3
  %Inh: 15%
PDGFRA
  %Inh: 32%
PDGFRB
  %Inh: 63%
PDPK1
  %Inh: 0%
PFTAIRE2
  %Inh: 34%
PFTK1
  %Inh: 42%
PHKG1
  %Inh: 0%
PHKG2
  %Inh: 6%
PIK3C2B
  %Inh: 9%

## COc1cc(Nc2nccc(-c3c(-c4cccc(NC(=O)c5c(F)cccc5F)c4)nn4ccccc34)n2)cc(OC)c1OC [GSK323521]
PCTK2
  %Inh: 8%
PCTK3
  %Inh: 29%
PDGFRA
  %Inh: 89%
PDGFRB
  %Inh: 99.7%
PDPK1
  %Inh: 13%
PFTAIRE2
  %Inh: 25%
PFTK1
  %Inh: 3%
PHKG1
  %Inh: 4%
PHKG2
  %Inh: 10%
PIK3C2B
  %Inh: 27%

## Cc1ccc(C(=O)N2CC[C@@H](O)C2)cc1-n1c(C)cc(OCc2ccc(F)cc2F)c(Br)c1=O
PCTK2
  %Inh: 0%
PCTK3
  %Inh: 7%
PDGFRA
  %Inh: 4%
PDGFRB
  %Inh: 77%
PDPK1
  %Inh: 30%
PFTAIRE2
  %Inh: 2%
PFTK1
  %Inh: 12%
PHKG1
  %Inh: 0%
PHKG2
  %Inh: 0%
PIK3C2B
  %Inh: 0%

## Cc1cccc(Nc2nc(N[C@H]3CCNC3)ncc2C(N)=O)c1.Cl [GSK2197149]
PCTK2
  %Inh: 7%
PCTK3
  %Inh: 34%
PDGFRA
  %Inh: 58%
PDGFRB
  %Inh: 89%
PDPK1
  %Inh: 7%
PFTAIRE2
  %Inh: 7%
PFTK1
  %Inh: 15%
PHKG1
  %Inh: 66%
PHKG2
  %Inh: 68%
PIK3C2B
  %Inh: 0%

## O=C(Nc1cccc(-c2nn3ncccc3c2-c2ccnc(Nc3ccccc3)n2)c1)c1c(F)cccc1F [GSK198271]
PCTK2
  %Inh: 0%
PCTK3
  %Inh: 17%
PDGFRA
  %Inh: 65%
PDGFRB
  %Inh: 100%
PDPK1
  %Inh: 0%
PFTAIRE2
  %Inh: 23%
PFTK1
  %Inh: 0%
PHKG1
  %Inh: 0%
PHKG2
  %Inh: 0%
PIK3C2B
  %Inh: 0%

## CCn1c(-c2nonc2N)nc2c(C#CC(C)(C)O)ncc(OCCCCN)c21.O=C(O)C(F)(F)F.O=C(O)C(F)(F)F [GSK507274]
PCTK2
  %Inh: 0%
PCTK3
  %Inh: 0%
PDGFRA
  %Inh: 0%
PDGFRB
  %Inh: 25%
PDPK1
  %Inh: 0%
PFTAIRE2
  %Inh: 6%
PFTK1
  %Inh: 32%
PHKG1
  %Inh: 5%
PHKG2
  %Inh: 0%
PIK3C2B
  %Inh: 0%

## CN(C)Cc1ccc(-c2ccc3c(Nc4ccc(Oc5ccccn5)cc4)ccnc3c2)o1 [GW567148]
PCTK2
  %Inh: 0%
PCTK3
  %Inh: 0%
PDGFRA
  %Inh: 82%
PDGFRB
  %Inh: 98.7%
PDPK1
  %Inh: 0%
PFTAIRE2
  %Inh: 0%
PFTK1
  %Inh: 0%
PHKG1
  %Inh: 2%
PHKG2
  %Inh: 0%
PIK3C2B
  %Inh: 0%

## CC(C)c1nc(-c2cccc(NS(=O)(=O)c3c(F)cccc3F)c2F)c(-c2ccnc(Nc3ccc(N4CCOCC4)nc3)n2)s1 [GSK2008607]
PCTK2
  %Inh: 100%
PCTK3
  %Inh: 100%
PDGFRA
  %Inh: 90%
PDGFRB
  %Inh: 100%
PDPK1
  %Inh: 0%
PFTAIRE2
  %Inh: 94.6%
PFTK1
  %Inh: 98.7%
PHKG1
  %Inh: 0%
PHKG2
  %Inh: 0%
PIK3C2B
  %Inh: 49%
